The nature of assay [1]: Quantitative High-Throughput drug screen in 47 multiple myeloma cell lines against the NCATS MIPE library collection: OCIMY1_PLB cell viability assay (AID 1918979). Further: nearly all actives have a fitted effect of over 35% in size. Further: potency means the concentration at half of the fitted maximal effect. The procedure, abridged:
(§1)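 Myeloma cells (500/well) treated with MIPE 4.0 compounds for 48 h at 37 °C, 5% CO2. Viability read as ATP via CellTiter-Glo luminescence after 5 min at RT; DMSO-only wells = 100%, media-only = 0% viability.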

Assay [2] can be described thus: Quantitative High-Throughput drug screen in 47 multiple myeloma cell lines against the NCATS MIPE library collection: MM1S_ATCC cell viability assay (AID 1918980). Further: nearly all actives have a fitted effect of over 45% in size. In a few lines:
as §1

A short description of assay [3]: Quantitative High-Throughput drug screen in 47 multiple myeloma cell lines against the NCATS MIPE library collection: L363_DSMZ cell viability assay (AID 1918984). Further: nearly all actives have a fitted effect of over 40% in size. Further: potency means the concentration at half of the fitted maximal effect. The procedure, abridged: as §1
Assay [4] is described as follows: Quantitative High-Throughput drug screen in 47 multiple myeloma cell lines against the NCATS MIPE library collection: OCIMY7_PLB cell viability assay (AID 1918987). Further: nearly all actives have a fitted effect of over 65% in size. Further: potency means the concentration at half of the fitted maximal effect. The following applies: OCI-MY7 myeloma viability, CellTiter-Glo ATP, 48 h; viability (% of DMSO): at 45.8 µM (top of the series). In a few lines: as §1
A short description of assay [5]: Quantitative High-Throughput drug screen in 47 multiple myeloma cell lines against the NCATS MIPE library collection: MM1R_ATCC cell viability assay (AID 1918981). Further: nearly all actives have a fitted effect of over 35% in size. Further: potency means the concentration at half of the fitted maximal effect. The procedure, abridged: as §1
Assay [6] can be described thus: Quantitative High-Throughput drug screen in 47 multiple myeloma cell lines against the NCATS MIPE library collection: LP1_DSMZ cell viability assay (AID 1918982). Further: nearly all actives have a fitted effect of over 35% in size. Further: potency means the concentration at half of the fitted maximal effect. The procedure, abridged: as §1
Assay [7] is described as follows: Quantitative High-Throughput drug screen in 47 multiple myeloma cell lines against the NCATS MIPE library collection: KMS28PE_JCRB cell viability assay (AID 1918983). Further: nearly all actives have a fitted effect of over 35% in size. Further: potency means the concentration at half of the fitted maximal effect. The procedure, abridged:
as §1

A short description of assay [8]: Quantitative High-Throughput drug screen in 47 multiple myeloma cell lines against the NCATS MIPE library collection: KMS34_JCRB cell viability assay (AID 1918985). Further: nearly all actives have a fitted effect of over 40% in size. Further: potency means the concentration at half of the fitted maximal effect. In a few lines: as §1
A short description of assay [9]: Quantitative High-Throughput drug screen in 47 multiple myeloma cell lines against the NCATS MIPE library collection: OPM1_PLB cell viability assay (AID 1918989). Further: nearly all actives have a fitted effect of over 40% in size. Further: potency means the concentration at half of the fitted maximal effect. The procedure, abridged:
as §1

Assay [10] is described as follows: Quantitative High-Throughput drug screen in 47 multiple myeloma cell lines against the NCATS MIPE library collection: OCIMY5_PLB cell viability assay (AID 1918988). Further: nearly all actives have a fitted effect of over 65% in size. Further: potency means the concentration at half of the fitted maximal effect. The procedure, abridged: as §1

Drawing on PubChem BioAssay (NCATS), this text covers Potency for 22 compounds.

Results filed as inconclusive are left out. The source made the active and inactive calls. The call rests on the fitted dose curve; in most records, active means well fitted cell-killing curve with a large enough effect; inconclusive means small, poorly fitted or top-dose-only effect, or effect the other way; inactive means no such curve, though single readings can be large or run the other way.

For `CC1CCC(C(=O)N(c2cc(C#CC(C)(C)C)sc2C(=O)O)C2CCC(O)CC2)CC1` (configuration not stated), the Potency entry in assay [1], in assay [2] and in assay [3] was “inactive” each time. Moreover, the Potency in [4] is 23.5 µM (active).

On to `CC(C)(C)COc1ccc(-n2cc(C(=O)O)cn2)cc1C#N`, for which the Potency entry in assay [1], in [5], in [6], in assay [7], in [3] and in assay [8] was “inactive” throughout.

For `Clc1ccc(-c2nc3sccn3c2C=NOCc2ccc(Cl)c(Cl)c2)cc1`, the Potency entry in assay [1], in assay [5], in [6], in assay [8] and in assay [9] was “inactive” each time.

For the compound `CC(C(=O)O)c1ccc(-c2ccccc2)c(F)c1` (configuration not stated), the Potency entry in assay [1], in assay [5], in assay [6], in [7], in assay [8] and in [9] was “inactive” throughout. In assay [4], the Potency is 14.8 µM (active).

Regarding `Nc1ncnc2ccccc12`, the Potency entry in assay [1], in assay [5], in assay [6] and in assay [9] was “inactive” throughout. The values for the Potency in [4] and in assay [10] were 14.8 µM (active) and 26.4 µM (active), respectively.

On to `COc1ccc(-c2coc3cc(O)cc(O)c3c2=O)cc1`, for which the Potency entry in [1], in [5], in assay [6], in assay [7], in [8] and in [4] was “inactive” throughout. In [9], the Potency entry was “inactive”.

As to `CN1C[C@H]2c3ccccc3Oc3ccc(Cl)cc3[C@@H]2C1`, the Potency result in assay [1], in assay [5], in assay [6] and in assay [7] was “inactive” each time. Besides, the Potency in assay [10] was 13.2 µM (active).

As for `CN(C)C1CCN(C(=O)c2ccc(NC(=O)Nc3nc(N4CCOCC4)nc(N4CCOCC4)n3)cc2)CC1`, the Potency is 5.9 µM (active) in [1]; 0.0418 µM (active) in assay [5]; 0.0132 µM (active) in [7]; 0.132 µM (active) in assay [8]; 5.26 µM (active) in assay [4]; 0.0418 µM (active) in assay [10].

On to `O=C(NOCC(O)CO)c1cc(Br)c(F)c(F)c1Nc1ccc(I)cc1F` (configuration not stated), for which the Potency result in assay [1], in [5], in assay [7] and in assay [3] was “inactive” each time. Besides, the Potency in [4] was 0.0166 µM (active).

On to `CNC(=O)c1ccc2cc(C3(O)CCn4cncc43)ccc2c1` (configuration not stated), for which the Potency result in assay [1], in assay [5], in [6], in assay [7] and in assay [9] was “inactive” in each case.

Consider `N#CC(=C(N)Sc1ccccc1N)C(C#N)=C(N)Sc1ccccc1N`, for which the Potency result in assay [1] is “inactive”. The Potency in assay [5] was 1.18 µM (active); in assay [3] it was 10.5 µM (active); in assay [4], 0.662 µM (active); in [9] it was 20.9 µM (active).

As to `NC[C@@H]1O[C@@H](O[C@H]2[C@@H](O)[C@H](O[C@@H]3[C@@H](O)[C@@H](N)C[C@H](N)[C@H]3O[C@H]3O[C@H](CN)[C@@H](O)[C@@H](O)[C@H]3N)O[C@H]2CO)[C@H](N)[C@@H](O)[C@@H]1O`, the Potency result in assay [1], in assay [5], in assay [6], in assay [3], in assay [8] and in [10] was “inactive” throughout. For the same compound, the Potency entry in assay [9] was “inactive”.

For the compound `O=C1NC(=O)C(=Cc2cccc(C(F)(F)F)c2)S1`, the Potency entry in assay [1], in assay [5], in [6] and in assay [8] was “inactive” throughout.

In the case of `CN(C)Cc1cccc(N=C(c2ccccc2)c2c(O)[nH]c3cc(C(=O)N(C)C)ccc23)c1`, the Potency result in [1] is “inactive”. Also, the Potency in assay [5] was 4.69 µM (active); in [7] it was 18.7 µM (active); in assay [3], 8.33 µM (active); in [4] it was 0.935 µM (active); in assay [10], 10.5 µM (active); in assay [9], 18.7 µM (active).

`Cc1[nH]c(C=C2C(=O)Nc3ccc(S(=O)(=O)Cc4c(Cl)cccc4Cl)cc32)c(C)c1C(=O)N1CCC[C@H]1CN1CCCC1`: the Potency in assay [1] was 26.4 µM (active); in assay [5], 20.9 µM (active); in [6], 23.5 µM (active); in assay [7] it was 20.9 µM (active); in [3], 2.35 µM (active); in [8] it was 20.9 µM (active). The Potency in assay [4] is 10.5 µM (active); in [10] it was 14.8 µM (active); in [9] it was 8.33 µM (active).

Turning to `CCOC(=O)O[C@]1(C(=O)OCCl)CC[C@@H]2[C@H]3CCC4=CC(=O)C=C[C@]4(C)[C@@H]3[C@@H](O)C[C@@]21C`, the Potency result in assay [1], in assay [5], in [7] and in assay [3] was “inactive” throughout.

As to `C[C@]12CCC3c4ccc(O)cc4CCC3C1CCC2=O` (some centres not stated), the Potency result in [1] and in assay [5] was “inactive” in each case. Also, the Potency in assay [7] was 11.8 µM (active); in assay [8], 10.5 µM (active).

Turning to `O=C(Nc1ccccc1-c1cn2c(CN3CCNCC3)csc2n1)c1cnc2ccccc2n1`, the Potency is 16.6 µM (active) in assay [1]; 20.9 µM (active) in [5]; 23.5 µM (active) in assay [6]; 23.5 µM (active) in assay [7]; 9.35 µM (active) in assay [4]; 8.33 µM (active) in [10]. The Potency in assay [9] is 8.33 µM (active).

As to `O=C1c2ccccc2-[n+]2ccc3c([nH]c4ccccc43)c21`, the Potency in assay [1] was 3.72 µM (active); in assay [5] it was 2.09 µM (active); in assay [7] it was 2.35 µM (active); in assay [3], 3.72 µM (active); in assay [8] it was 0.833 µM (active); in assay [4] it was 0.264 µM (active). For the same compound, the Potency in [9] is 0.935 µM (active).

Take `COc1ccc2cccc(CCNC(C)=O)c2c1`: the Potency result in assay [1], in assay [5], in assay [7], in assay [3] and in assay [4] was “inactive” each time.

As to `O=C(Nc1cccc(Br)c1)c1cccc(S(=O)(=O)N2CCCCCC2)c1`, the Potency was 14.8 µM (active) in assay [1]; 18.7 µM (active) in assay [5]; 10.5 µM (active) in assay [6]; 23.5 µM (active) in assay [7]; 13.2 µM (active) in [3]; 18.7 µM (active) in [10]. For the same compound, the Potency in assay [9] is 18.7 µM (active).

As to `COC[C@@H](c1ccc(C(F)(F)F)cc1)N1CCN(C2(C)CCN(C(=O)c3c(C)ncnc3C)CC2)C[C@H]1C`, the Potency result in assay [1], in assay [5], in assay [6], in assay [7] and in [9] was “inactive” in each case.
